Results published in ChEMBL document CHEMBL3988442, “University of Dundee, Small-Polar-MMV Screening Library” (2021).
About 960 (1.5%) of roughly 66,000 compounds showed an effect of 50% or more. Only a selection was taken, and strong results are over-represented in it overall.

Test system: Trypanosoma brucei
Assay: Trypanosoma brucei 72 hour study
Format: functional, organism-based
Design: scale not given: in the data most compounds retested in dose-response had high values

SMILES | Percent Effect (30.3 µM, […]) | Percent Effect (30 µM, 30.03 µM)
CNC(=O)CN1CC[C@H]2CN(C(=O)c3ccccc3C)C[C@H]2C1.O=C(O)C(F)(F)F | -31.13% | 
Cc1cc(F)c(S(=O)(=O)NCC(C)(C)N)cc1F.Cl |  | -16.06%
Cl.Fc1ccccc1Cn1c(C2CCNCC2)cc2cccnc21 | 37.09% | 
O=C(c1nc(-c2ccc3cc[nH]c3c2)no1)N1CCCC1 |  | 53.89%
COc1ccc(NC(=O)c2cnc(C3CCN(C)CC3)nc2C)cc1 | -7.704% | 
Cn1cc(CCC(=O)N2C[C@H]3CC[C@@H]2CN(Cc2cccnc2)C3)cn1 |  | -23.98%
Cc1nc(C2(O)CCCNCC2)sc1CCOc1ccccc1.Cl (stereo unspecified) | 41.97% | 
CCSc1cncc(N2CCC(NC(=O)C3CCCCC3)CC2)n1 | 77.16% | 
CC(C)CC(=O)NC[C@H]1CC[C@H](C(c2ccccn2)N(C)C)CC1 (stereo partly specified) | -15.36% | 
CCCC1c2cccn2CCN1C(=O)Cn1cnc2sc(C)cc2c1=O (stereo unspecified) | -9.094% | 
COc1cc(N2CCO[C@H]3[C@@H](Oc4cccnc4)CC[C@@H]32)ncn1.O=C(O)C(F)(F)F.O=C(O)C(F)(F)F |  | -15.67%
Cc1occc1C(=O)N1C[C@@H](OCc2cccnc2)[C@H]2OCCC[C@@H]21.O=C(O)C(F)(F)F |  | -8.947%
O=S(=O)(CCNCc1cc(O)c2cc(F)ccc2n1)N1CCCC1 |  | 71.96%
Cc1cc(-n2cccn2)ccc1CN1CCOCC(CN(C)C)C1 (stereo unspecified) | -10.31% | 
c1ccc(-c2nc(CCNc3nnc(C4CCC4)o3)no2)cc1 | 99.59% | 
CN1CC[C@]2(CN(CC3CCOC3)C[C@H]2c2ccccc2)C1=O.O=C(O)C(F)(F)F (stereo partly specified) | -23.92% | 
CN(C)c1ncc(C2Nc3ccccc3C3=NCCCN32)cn1.Cl (stereo unspecified) | -6.507% | 
NC(=O)CNC(=O)c1ccc(CNCc2ccc(F)cc2F)cc1 |  | -29.88%
Cl.c1cnc2c(c1)cc(C1CCOCC1)n2CCN1CCOCC1 | 3.621% | 
CN(C)C(=O)N[C@H]1CN(Cc2ccc3c(c2)OCO3)[C@@H]2CCCO[C@H]12.O=C(O)C(F)(F)F | -7.695% | 
Cl.O=S(=O)(N1CCCC1)N1CC[C@H](c2ccccc2)[C@H]2NCCCC[C@H]21 | -20.77% | 
O=c1[nH][nH]cc1-c1ccnc(NCCc2cccc(O)c2)n1 | -16.62% | 
CCc1ccc(S(=O)(=O)N2Cc3c(CN(C)C)nn(C)c3C2)cc1.O=C(O)C(F)(F)F | -1.293% | 

SMILES | Percent Effect (30.3 µM, […]) | Percent Effect (30 µM, 30.03 µM)
CN(Cc1cccnc1)C1CC2(CCN(Cc3ccccn3)CC2)C1.O=C(O)C(F)(F)F.O=C(O)C(F)(F)F.O=C(O)C(F)(F)F | -569.4% | 
CC1=N[C@@]2(CC[C@@H]3CN(Cc4ccccc4)C[C@@H]32)C(=O)N1CC1CC1.O=C(O)C(F)(F)F | -40.35% | 
Cc1ccc(CN2CCOC3(CCCN(c4cccc(F)c4)C3)C2)o1.O=C(O)C(F)(F)F.O=C(O)C(F)(F)F (stereo unspecified) | 98.9% | 
O=C(O)C(F)(F)F.O=C([C@@H]1C[C@@H]2CCN(C3CCOCC3)C[C@@H]2O1)N1CCCC1 | -37.65% | 
Cc1cccc(N2CCC3(CCN(C(=O)c4cccnc4)CC3)C2)n1.O=C(O)C(F)(F)F.O=C(O)C(F)(F)F |  | 38.81%
Cc1cncc(NC(=O)c2ccc(CN3CC[C@H](O)C3)cc2)c1 | -21.22% | 
CC(C)CNC(=O)[C@H]1CCS(=O)(=O)[C@@H]2CN(CC(C)C)C[C@H]12.O=C(O)C(F)(F)F | -19.44% | 
CC(C)Oc1cccc(-c2nc3c([nH]2)CCCNC3=O)c1 |  | -40%
CCOc1ccc(N2CCCN=C2NC(=O)c2cccc(OC)c2)cc1 | -26.63% | 
CCc1n[nH]c(C2CN(C(=O)CCn3ccccc3=O)CCO2)n1 (stereo unspecified) | 7.899% | 
Cc1nn(C)c2c(=O)n(CC(=O)NCC3CCCO3)ccc12 (stereo unspecified) |  | -1.766%
CC[C@@H]1N(Cc2ccc(OC)cc2)CCC[C@]12CCC(=O)N2CCOC.O=C(O)C(F)(F)F | -46.04% | 
Cn1ccnc1C(=O)N1CCC2(CCN2c2ncccn2)C1.O=C(O)C(F)(F)F (stereo unspecified) | -37.97% | 
COc1ccc(CN2CCOCC3(CCN(C4CCOCC4)C3)C2)cc1.O=C(O)C(F)(F)F.O=C(O)C(F)(F)F (stereo unspecified) |  | 20.44%
CC(C)(C)CN1CC(O)CN(C(=O)c2cccc(C(F)(F)F)c2)CC1=O (stereo unspecified) | -4.351% | 
COc1ccccc1CC1CCCN(CCC(N)=O)C1 (stereo unspecified) | 100.1% | 
C=C1C(C)(C)[C@H]2CC[C@]1(C(=O)N1CCC(Cn3cc(CO)nn3)CC1)C2 |  | -32.31%
Cc1ccc(CN(C)C(=O)c2cnsn2)cc1 |  | -21.68%
CC(Nc1cccc(F)c1C#N)c1cccc(S(N)(=O)=O)c1 (stereo unspecified) |  | 70.17%
CCc1nc2ccccc2c(=O)n1CC1(O)CCN(C(=O)C2CC2)CC1.Cl | 5.264% | 
COc1cccc(-c2nc(C)c(C(=O)N[C@@H](CCSC)C(=O)O)s2)c1 |  | -41.8%
Cc1cnc(CN(Cc2ccc(C#N)cc2F)C2CCN(C)C2)o1 (stereo unspecified) |  | -34.7%
COCC1c2c(cnn2CC2CC2)CCN1Cc1nccs1.O=C(O)C(F)(F)F.O=C(O)C(F)(F)F (stereo unspecified) |  | 52.09%
